From PubChem BioAssay
The source made the active and inactive calls.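 How the source made its calls: active means fluorescence slope after compound addition differing from the mean of all screened samples at 99.7% confidence, in either direction; inactive means the rest.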

molecular target: Alpha-2C adrenergic receptor (Homo sapiens) (UniProt P18825); test: compounds altering alpha2C-coupled GIRK flux – cell-based, HEK293 alpha2C/GIRK1/2, thallium flux, primary screen (AID 624); conditions: thallium flux BTC fluorescence, at 10 µM, actives lie on both sides;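 further: slope of fluorescence ratio to pre-addition baseline per second over 15 to 24 s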
Sequence (P18825 whole entry, looked up): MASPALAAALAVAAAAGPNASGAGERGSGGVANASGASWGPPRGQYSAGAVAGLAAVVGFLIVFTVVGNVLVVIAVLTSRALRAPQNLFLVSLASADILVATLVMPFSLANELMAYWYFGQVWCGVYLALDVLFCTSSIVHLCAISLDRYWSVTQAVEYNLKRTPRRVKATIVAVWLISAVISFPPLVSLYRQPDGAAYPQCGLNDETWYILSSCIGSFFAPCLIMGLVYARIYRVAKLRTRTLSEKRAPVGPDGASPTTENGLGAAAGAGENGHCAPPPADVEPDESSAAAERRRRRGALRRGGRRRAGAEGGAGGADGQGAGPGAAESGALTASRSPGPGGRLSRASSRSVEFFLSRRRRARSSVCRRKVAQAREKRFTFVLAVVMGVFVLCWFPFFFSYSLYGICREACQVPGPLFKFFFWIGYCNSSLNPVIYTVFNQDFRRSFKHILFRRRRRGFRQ

slope, inactive:
CC(C)NCC(O)COc1cccc2[nH]ccc12 (stereo unspecified) 0.00514
Cc1cc(C)n(S(=O)(=O)Cc2ccccc2)n1 0.00447
Cn1c(Cl)cnc1C1CC(=O)c2cc(Cl)ccc2O1 (stereo unspecified) 0.00554
CCCC(=O)Nc1ccc(OCC(O)CNC(C)C)c(C(C)=O)c1 (stereo unspecified) 0.00505
CC1(C)SC2[C@H](NC(=O)C(NC(=O)N3CCNC3=O)c3ccccc3)C(=O)N2C1C(=O)O (stereo partly specified) 0.00535
Cc1cc(NS(=O)(=O)c2ccc(N)cc2)no1 0.00461
O=c1cc(NCc2ccccc2)nc2n1CCCS2 0.00575
COc1ccc2c(C)nc(Nc3nc(C)cc(C)n3)nc2c1 0.00447
Fc1cc(F)c(F)c(SCCc2ccncc2)c1F 0.0056
Cc1cnc(NC(=O)C2=C(O)c3ccccc3S(=O)(=O)N2C)s1 0.00455
COc1cccc2c1C(=O)c1c(O)c3c(c(O)c1C2=O)C[C@@](O)(C(=O)CO)C[C@@H]3O[C@H]1C[C@H](N)[C@H](O)[C@H](C)O1 0.00828
O=S(=O)(c1cccc2cnccc12)N1CCCNCC1 0.00448
CC(C)Cc1ccc(C(C)C(=O)O)cc1 (stereo unspecified) 0.00562
C[C@H](CS)C(=O)N1CCC[C@H]1C(=O)O 0.00488
COC(=O)C1=C(C)NC(C)=C(C(=O)OC)C1c1ccccc1[N+](=O)[O-] 0.00935
O=C(c1ccc2c(c1)OCCO2)N1CCCCC1 0.00377
